Whole data set: some 140,000 sequences, median “enrichment ratio after two sorts for PhoP signalling” near 0, cut for the highest 2% near 11. The entries come from a sample that favours the highest values as a whole.

First the molecules themselves.
B1: PhoQ; a variant is named by its letters at X, in order, P23837 (parent)
chain: MKKLLRLFFPLSLRVRFLLATAAVVLVLSLAYGMVALIGYSVSFDKTTFRLLRGESNLFYTLAKWENNKLHVELPENIDKQSPTMTLIYDENGQLLWAQRDVPWLMKMIQPDWLKSNGFHEIEADVNDTSLLLSGDHSIQQQLQEVREDDDDAEMTHSVAVNVYPATSRMPKLTIVVVDTIPVELKSSYMVWSWFIYVLSANLLLVIPLLWVAAWWSLRPIEALAKEVRELEEHNRELLNPATTRELTSLVRNLNRLLKSERERYDKYRTTLTDLTHSLKTPLXXLQXXLRSLRSEKMSVSDAEPVMLEQISRISQQIGYYLHRASMRGGTLLSRELHPVAPLLDNLTSALNKVYQRKGVNISLDISPEISFVGEQNDFVEVMGNVLDNACKYCLEFVEISARQTDEHLYIVVEDDGPGIPLSKREVIFDRGQRVDTLRPGQGVGLAVAREITEQYEGKIVAGESMLGGARMEVIFGRQHSAPKDE

In the assay the parent is B1. In words: enrichment ratio after two sorts for PhoP signalling (ratio (wild type AVST 3.29)); higher = more functional. To be noted: with PhoP (E. coli).
On to WKIW, for which the enrichment ratio is at most 0.25.
In the case of PCAY it was at most 0.25.
For QHAW, the enrichment ratio was at most 0.25.
Next, LSTI: at most 0.25.
For the variant GWLL, the enrichment ratio was at most 0.25.
With KRIA, the enrichment ratio was at most 0.25.
Regarding FCYK, the enrichment ratio was at most 0.25.
Next, PGQT: at most 0.25; QFAV: at most 0.25.
As for FDWQ, the enrichment ratio was at most 0.25.
With SGCY, the enrichment ratio is 10.6.
Consider NICK, for which the enrichment ratio was determined as 14.4.
AICV: the enrichment ratio worked out at 15.3.
Regarding AICR, the enrichment ratio came to 11.2.
As to AIMR, the enrichment ratio was determined as 16.6.
As to WICV, the enrichment ratio is at most 0.25.
For AHMR, the enrichment ratio is at most 0.25.
Turning to KKMR, the enrichment ratio was at most 0.25.
Next, ADCV: at most 0.25; NIWM: at most 0.25.
Consider NICR, for which the enrichment ratio is at most 0.25.
Regarding NICI, the enrichment ratio is at most 0.25.
As for WICR, the enrichment ratio is at most 0.25.
IVKK: the enrichment ratio is at most 0.25.
Regarding LSQL, the enrichment ratio was at most 0.25.
Consider TSAF, for which the enrichment ratio worked out at 7.11.
On to PIGM, for which the enrichment ratio was at most 0.25.
AIYP: the enrichment ratio was determined as 12.7.
For WICS, the enrichment ratio is at most 0.25.
As to AICK, the enrichment ratio amounted to 24.4.
In the case of AICS, the enrichment ratio was found to be 18.9.
As to AIWM, the enrichment ratio was at most 0.25.
Take AICA: the enrichment ratio was found to be 3.23.
Regarding AIGM, the enrichment ratio was 8.76.
Consider ADYP, for which the enrichment ratio was at most 0.25.
In the case of AHYP, the enrichment ratio is at most 0.25.
AILH: the enrichment ratio stood at 3.54.
AICI: the enrichment ratio was 16.9.
Take NICS: the enrichment ratio is at most 0.25.
Take MWPS: the enrichment ratio was at most 0.25.
With VCLF, the enrichment ratio is 0.991.
As to LARM, the enrichment ratio is at most 0.25.
In the case of VEST, the enrichment ratio came out at 4.04.
On to APVK, for which the enrichment ratio is at most 0.25.
For the variant HAAR, the enrichment ratio was at most 0.25.
Turning to AICE, the enrichment ratio worked out at 14.2.
In the case of AIIE it was at most 0.25.
For the variant AHCE, the enrichment ratio was at most 0.25.
On to HKRT, for which the enrichment ratio is at most 0.25.
As for NRGY, the enrichment ratio is at most 0.25.
DMWC: the enrichment ratio is at most 0.25.
For AKAV, the enrichment ratio was found to be 0.73.
In the case of MNAS it was 6.24; in that of SQAV, 6.43.
With TNAV, the enrichment ratio was 27.6.
Turning to SNAV, the enrichment ratio is 12.6.
As to ANAE, the enrichment ratio is at most 0.25.
As for ANAV, the enrichment ratio worked out at 14.3.
As for TNAE, the enrichment ratio is at most 0.25.
On to TNAT, for which the enrichment ratio was found to be 11.
Consider TNAS, for which the enrichment ratio was 13.9.
As for MNAV, the enrichment ratio turned out to be 2.67.
As to SNAE, the enrichment ratio amounted to 7.95.
Regarding VMEP, the enrichment ratio was at most 0.25.
For SHGD, the enrichment ratio was at most 0.25.
Consider NFGC, for which the enrichment ratio is at most 0.25.
Turning to DFHC, the enrichment ratio is at most 0.25.
In the case of QAAF, the enrichment ratio was at most 0.25.
On to RPYT, for which the enrichment ratio was at most 0.25.
ANAT: the enrichment ratio stood at 17.7.
For the variant ANNT, the enrichment ratio is at most 0.25.
For the variant TNAA, the enrichment ratio stood at 13.7.
With TNAD, the enrichment ratio is at most 0.25.
Take MNAA: the enrichment ratio is 8.61.
On to ANLT, for which the enrichment ratio stood at 4.56.
Take HRYS: the enrichment ratio is at most 0.25.
As for LMNM, the enrichment ratio is at most 0.25.
With NMWP, the enrichment ratio is at most 0.25.
Turning to SACE, the enrichment ratio stood at 11.7.
With SAQP, the enrichment ratio was at most 0.25.
SAMD: the enrichment ratio is at most 0.25.
SACI: the enrichment ratio was found to be 13.7.
In the case of SAPE it was at most 0.25; in that of KACQ, at most 0.25; in that of SACQ, 13.5.
With SACK, the enrichment ratio stood at 0.562.
Next, SAAM: 7.53.
As for WVWC, the enrichment ratio was at most 0.25.
Take YMTW: the enrichment ratio is at most 0.25.
For YYYE, the enrichment ratio was at most 0.25.
Regarding RLRN, the enrichment ratio is at most 0.25.
In the case of SGRV, the enrichment ratio is at most 0.25.
Next, SHQI: at most 0.25; TQQI: 11.5; LAQI: at most 0.25.
Turning to TAPA, the enrichment ratio is at most 0.25.
As for TAQI, the enrichment ratio amounted to 23.7.
In the case of KQQI it was at most 0.25.
With LQQI, the enrichment ratio was at most 0.25.
As for THQI, the enrichment ratio stood at 24.1.
With PTQI, the enrichment ratio was at most 0.25.
For the variant TKQI, the enrichment ratio was found to be 17.5.
Take NHQI: the enrichment ratio is at most 0.25.
TQRI: the enrichment ratio is at most 0.25.
In the case of IYTC it was at most 0.25; in that of SRID, at most 0.25; in that of LRCL, at most 0.25.
Next, VTSC: at most 0.25; QCKT: at most 0.25.
Regarding MFMN, the enrichment ratio was at most 0.25.
Consider YQKV, for which the enrichment ratio was at most 0.25.
On to GKEW, for which the enrichment ratio was at most 0.25.
As for TLQI, the enrichment ratio came out at 14.7.
For the variant KSQI, the enrichment ratio is at most 0.25.
Regarding KAQI, the enrichment ratio is at most 0.25.
Turning to VMGP, the enrichment ratio is at most 0.25.
Consider DKIR, for which the enrichment ratio is at most 0.25.
As to PQLM, the enrichment ratio was at most 0.25.
In the case of KNVL it was at most 0.25; in that of EARA, at most 0.25; in that of FQWE, 1.71.
Consider SHME, for which the enrichment ratio was at most 0.25.
AAPE: the enrichment ratio is at most 0.25.
In the case of ATME, the enrichment ratio turned out to be 7.5.
For the variant AAMY, the enrichment ratio is at most 0.25.
On to TDME, for which the enrichment ratio came out at 11.5.
THME: the enrichment ratio stood at 49.
Turning to NHME, the enrichment ratio is at most 0.25.
Consider TDVE, for which the enrichment ratio was at most 0.25.
Next, AAME: 30.8; AIME: 1.65; LTME: at most 0.25.
Consider AHME, for which the enrichment ratio was determined as 12.2.
On to YSHD, for which the enrichment ratio was at most 0.25.
In the case of PTCC, the enrichment ratio is at most 0.25.
Take MPHN: the enrichment ratio is at most 0.25.
Next, RHYV: at most 0.25; TAVD: at most 0.25.
Regarding SIIF, the enrichment ratio was determined as 0.435.
For the variant MTIV, the enrichment ratio is at most 0.25.
Take GTVM: the enrichment ratio amounted to 36.9.
On to MTIM, for which the enrichment ratio came to 25.3.
FEVA: the enrichment ratio is at most 0.25.
For the variant FEVM, the enrichment ratio is 11.6.
Next, MTTM: 18.5.
Turning to MKTM, the enrichment ratio was at most 0.25.
Take MTTD: the enrichment ratio was at most 0.25.
As for MTRM, the enrichment ratio is at most 0.25.
In the case of FCVM it was at most 0.25; in that of LTVM, at most 0.25; in that of YTVM, at most 0.25.
Regarding FLDD, the enrichment ratio is at most 0.25.
With FDRW, the enrichment ratio was at most 0.25.

Values taken from a collection of fitness landscapes (doi:10.1126/science.1257360).
